Measured values as given in the supplement of paper PMC12532568.
Structures can show the parent of a compound that is named as a salt.

How the values were obtained:
[1] = test system: Danio rerio larvae Tg(actc1b:ZsGreen-LC3), 3 dpf; assay: LC3 puncta relative area vs vehicle, without NH4Cl (log2 fold change); higher = more autophagosomes; conditions: 10 µM; treatment time 16 h; NH4Cl: none
Procedure: (§1)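 Transgenic Tg(actc1b:ZsGreen-map1lc3) zebrafish larvae (2 dpf) were treated for 16 h with Tocris library compounds at 10 µM (n = 12 larvae per compound). Skeletal-muscle LC3 puncta area relative to body area was measured by high-content confocal imaging before and after 4 h of 100 mM NH4Cl (autophagic flux), normalised to vehicle (DMSO), and reported as log2 fold change.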

[2] = test system: Danio rerio larvae Tg(actc1b:ZsGreen-LC3), 3 dpf; assay: LC3 puncta relative area vs vehicle, with NH4Cl (autophagic flux) (log2 fold change); higher = more autophagy; conditions: 10 µM; treatment time 16 h; NH4Cl: + 100 mM, 4 h
Procedure: as §1

| Compound | LC3 puncta (log2) [1] | LC3 puncta (log2) [2] |
| --- | --- | --- |
| COc1ccc2[nH]c(I)c(CCNC(C)=O)c2c1 [2-Iodomelatonin] | 0.515 | – |
| O=C(O)C1=CCCNC1 [Guvacine hydrochloride] | – | 0.136 |
